Laboratory results as given in PubChem BioAssay (Tox21).
Results filed as inconclusive are left out. The source made the active and inactive calls. Unless noted, calls follow the shape of the dose curve; as a rule, active = well fitted curve in the direction sought with a large enough effect in the repeat runs; inconclusive = weak or mixed curves; inactive = no such curve, though single readings can be large; an effect the other way counts as inactive or inconclusive.

Legend:
[1] = qHTS assay for small molecules that induce genotoxicity in human embryonic kidney cells expressing luciferase-tagged ATAD5 (AID 651632); also: % is scaled to controls: 0 for no effect and ±100 for the full control effect; nearly all actives have a fitted effect of over 15% in size
In short: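 Reporter cells (HEK293T) express luciferase-tagged ATAD5, a protein that accumulates after DNA damage. Treat 16 hr at 37C/5% CO2, add Amplite, wait 30 min at RT, and read luminescence.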

[2] = qHTS assay for small molecule agonists of the p53 signaling pathway - cell viability (AID 651633; calls by dose curve;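 also: p53RE-bla HCT reporter cells with a stable beta-lactamase p53 reporter; series mostly up to about 83 µM; % is scaled to controls: 0 for no effect and ±100 for the full control effect; nearly all actives have a fitted effect of over 30% in size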)
In short: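 p53RE-bla cells, seeded at 4,000 per well and rested 5 h at 37 C/5% CO2, received compounds in DMSO for 16 h at 37 C. CellTiter-Glo was then added, and luminescence was read after 30 min at room temperature to gauge cytotoxicity.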

[3] = qHTS assay for small molecules that induce genotoxicity in human embryonic kidney cells expressing luciferase-tagged ATAD5 - cell viability (AID 651634; calls by dose curve; also: % is scaled to controls: 0 for no effect and ±100 for the full control effect; nearly all actives have a fitted effect of over 25% in size)
In short: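 Seeding of 2,000 HEK293T ATAD5-luciferase cells per well preceded pin-tool compound transfer. Plates sat 15.5 hr at 37C under 5% CO2, then fluorescence was read after 30 min with CellTiter-Fluor.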

[4] = qHTS assay for small molecule disruptors of the mitochondrial membrane potential - cell viability (AID 720634; calls by dose curve;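 also: human HepG2 liver cancer cells; series mostly up to about 83 µM; % is scaled to controls: 0 for no effect and ±100 for the full control effect; nearly all actives have a fitted effect of over 20% in size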)
In short: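 Measuring cytotoxicity alongside mitochondrial potential, the screen quantified ATP by luminescence in HepG2 cells after 1 hr compound incubation and a 30 min room-temperature CellTiter-Glo step.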

[5] = qHTS assay to test for compound auto fluorescence at 590 nm (red) in HepG2 cells (AID 720674); also: % is scaled to controls: 0 for no effect and ±100 for the full control effect
In short: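 Intrinsic compound fluorescence in the red window (Ex/Em 540/590 nm) is measured in attached HepG2 cells exposed for 1 hr, DMSO vehicle as baseline, benchmarked to Rose Bengal sodium.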

[6] = qHTS assay to test for compound auto fluorescence at 535 nm (green) in HepG2 cells (AID 720675); also: % is scaled to controls: 0 for no effect and ±100 for the full control effect
[7] = qHTS assay to test for compound auto fluorescence at 460 nm (blue) in HEK293 cells (AID 720678); also: % is scaled to controls: 0 for no effect and ±100 for the full control effect
In short: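 Blue read-out at excitation 405 nm and emission 460 nm follows overnight compound exposure of HEK293 cells at 37C in 5% CO2. Activity is given as auto fluorescence equivalency to triamterene.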

[8] = qHTS assay to test for compound auto fluorescence at 590 nm (red) in HEK293 cells (AID 720679); also: % is scaled to controls: 0 for no effect and ±100 for the full control effect
In short: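 Red channel, Ex/Em 540/590nm; signal expressed as equivalency to Rose Bengal sodium. HEK293, 2,000 cells/well, 10% dialyzed FBS; 23 nL compound pinned after 4-5 hr attachment; overnight 37C/5% CO2 before reading.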

[9] = qHTS assay to test for compound auto fluorescence at 535 nm (green) in HEK293 cells (AID 720680); also: % is scaled to controls: 0 for no effect and ±100 for the full control effect
[10] = qHTS assay to test for compound auto fluorescence at 460 nm (blue) in HEK293 cell free culture (AID 720681); also: % is scaled to controls: 0 for no effect and ±100 for the full control effect
In short: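 Test compounds were pinned into cell-free culture medium (DMEM with 10% FBS) and fluorescence was read directly at Ex/Em 405/460 nm. Signals were expressed as fluorescence equivalents of triamterene, with DMSO vehicle as control.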

[11] = qHTS assay to test for compound auto fluorescence at 590 nm (red) in HEK293 cell free culture (AID 720683); also: % is scaled to controls: 0 for no effect and ±100 for the full control effect
In short: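 Tox21 10K library compounds were pinned into cell-free DMEM with 10% FBS and fluorescence was read at excitation 540 nm. Activity is expressed as Rose Bengal sodium equivalency.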

[12] = qHTS assay to test for compound auto fluorescence at 590 nm (red) in HepG2 cell free culture (AID 720684); also: % is scaled to controls: 0 for no effect and ±100 for the full control effect
In short: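 Measured in medium alone (MEM containing 10% FBS) following pintool addition of compound; emission at 590 nm with 540 nm excitation, referenced to Rose Bengal sodium.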

[13] = qHTS assay to test for compound auto fluorescence at 460 nm (blue) in HepG2 cell free culture (AID 720685); also: % is scaled to controls: 0 for no effect and ±100 for the full control effect
In short: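 Compound (23 nL) or DMSO pinned into cell-free MEM with 10% FBS; blue fluorescence read at 405/460 nm excitation/emission, expressed as auto-fluorescence equivalency to triamterene.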

[14] = qHTS assay to test for compound auto fluorescence at 535 nm (green) in HepG2 cell free culture (AID 720686); also: % is scaled to controls: 0 for no effect and ±100 for the full control effect
[15] = qHTS assay to test for compound auto fluorescence at 460 nm (blue) in HepG2 cells (AID 720687); also: % is scaled to controls: 0 for no effect and ±100 for the full control effect
In short: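 Cells (2,000/well in MEM with 10% FBS) attached overnight at 37 C, then were exposed to compound or DMSO for 1 hr at 37 C, 5% CO2. Fluorescence read at Ex/Em 405/460 nm, expressed as triamterene-equivalent signal.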

[16] = qHTS assay to test for compound auto fluorescence at 535 nm (green) in HEK293 cell free culture (AID 720682); also: % is scaled to controls: 0 for no effect and ±100 for the full control effect
In short: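 Steps: dispense DMEM/10% FBS into empty wells; pin in compound or DMSO; measure fluorescence at 485/535 nm. Values are fluorescein equivalents.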

[17] = target: Glucocorticoid receptor (Homo sapiens) (UniProt P04150); experiment: qHTS assay to identify small molecule agonists of the glucocorticoid receptor (GR) signaling pathway (AID 720691; active = well fitted activation curve with a large enough effect in the signal ratio in the repeat runs, not every such curve was filed as active; the % refers to the signal ratio; also: % is scaled to controls: 0 for no effect and ±100 for the full control effect)
In short: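 Reporter read-out: fluorescence intensity following 2 h room-temperature LiveBLAzer B/G FRET substrate loading. Prior step: GR-bla HeLa cells held 4 h, then treated 18 h at 37 C.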

[18] = target: Glucocorticoid receptor (Homo sapiens) (UniProt P04150); experiment: qHTS assay to identify small molecule antagonists of the glucocorticoid receptor (GR) signaling pathway (AID 720692; active = well fitted inhibition curve with a large enough effect in the signal ratio in the repeat runs, not every such curve was filed as active; the % refers to the signal ratio; also: % is scaled to controls: 0 for no effect and ±100 for the full control effect)
In short: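 Dexamethasone (5 nM final) stimulated a stably integrated GRE-beta-lactamase reporter in HeLa cells during 18 h co-incubation with compounds; signal was quantified as fluorescence intensity of B/G FRET substrate after 2 h.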

[19] = qHTS assay for small molecule disruptors of the mitochondrial membrane potential (AID 720635); also: potency is read from the fitted curve at half-maximal effect
In short: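 HepG2 cells (2,000/well) attached overnight at 37C, then took compound for 1 hr at 37C, 5% CO2. Mito-MPS dye was added for 30 min; fluorescence was read at 490/535 nm (monomers) and 540/590 nm (aggregates).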

Glucocorticoid receptor (Homo sapiens), sequence (P04150 whole entry, looked up): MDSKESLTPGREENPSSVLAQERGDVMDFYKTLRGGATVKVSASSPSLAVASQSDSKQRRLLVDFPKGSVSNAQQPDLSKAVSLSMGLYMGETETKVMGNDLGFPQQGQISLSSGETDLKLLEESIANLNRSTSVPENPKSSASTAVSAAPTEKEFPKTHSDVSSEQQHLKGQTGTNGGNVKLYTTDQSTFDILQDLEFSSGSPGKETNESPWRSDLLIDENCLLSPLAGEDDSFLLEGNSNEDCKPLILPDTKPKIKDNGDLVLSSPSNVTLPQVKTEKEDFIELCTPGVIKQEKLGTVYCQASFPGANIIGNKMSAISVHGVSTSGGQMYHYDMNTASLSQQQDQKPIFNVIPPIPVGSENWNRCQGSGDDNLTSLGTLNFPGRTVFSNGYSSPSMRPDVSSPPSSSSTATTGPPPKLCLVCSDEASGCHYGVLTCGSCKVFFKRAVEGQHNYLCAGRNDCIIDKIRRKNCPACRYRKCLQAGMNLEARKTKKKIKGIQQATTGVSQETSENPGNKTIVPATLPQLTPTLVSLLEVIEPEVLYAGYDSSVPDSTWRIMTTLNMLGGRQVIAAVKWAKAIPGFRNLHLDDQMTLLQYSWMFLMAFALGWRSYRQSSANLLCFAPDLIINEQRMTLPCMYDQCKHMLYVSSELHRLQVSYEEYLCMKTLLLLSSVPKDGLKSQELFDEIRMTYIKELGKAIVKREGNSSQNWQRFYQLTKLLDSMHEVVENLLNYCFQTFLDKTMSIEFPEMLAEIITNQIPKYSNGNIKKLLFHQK

N[C@H]1C(O)O[C@H](CO)[C@H](O)[C@@H]1O (some centres undefined)
inactive: Potency [1] | Potency [2] | Potency [3] | Potency [4] | outcome [5] | outcome [6] | Potency [7] | outcome [8] | outcome [9] | Potency [10] | outcome [11] | outcome [12] | Potency [13] | outcome [14] | Potency [15]

C=C(C)C(=O)OCCN(C)C
inactive: Potency [1] | Potency [2] | Potency [3] | outcome [5] | outcome [6] | Potency [7] | outcome [8] | outcome [9] | outcome [16] | outcome [11] | Potency [13] | outcome [14] | Potency [15]

CNCC[C@@H](Oc1ccccc1C)c1ccccc1
inactive: Potency [1] | Potency [2] | Potency [3] | Potency [4] | outcome [5] | outcome [6] | Potency [7] | outcome [8] | outcome [9] | outcome [16] | outcome [11] | outcome [12] | Potency [13] | outcome [14] | Potency [15] | Potency [17] | Potency [18]

CCCCC(CC)(CO)CO
inactive: Potency [1] | Potency [2] | Potency [3] | Potency [4] | outcome [5] | outcome [6] | Potency [7] | outcome [8] | outcome [9] | Potency [10] | outcome [16] | outcome [11] | Potency [13] | outcome [14] | Potency [15]

C=C(C)C(=O)OCCOc1ccccc1
inactive: Potency [1] | Potency [2] | Potency [3] | Potency [4] | outcome [5] | outcome [6] | Potency [7] | outcome [8] | outcome [9] | outcome [16] | outcome [11] | outcome [12] | Potency [13] | outcome [14] | Potency [15] | Potency [17] | Potency [18]

CN1CCC(=C2c3ccccc3CCc3sccc32)CC1
inactive: Potency [1] | Potency [2] | Potency [4] | outcome [5] | outcome [6] | Potency [7] | outcome [8] | outcome [9] | Potency [10] | outcome [11] | outcome [14] | Potency [15] | Potency [17]

O=C(O)C(c1ccc(Cl)cc1)c1ccc(Cl)cc1
inactive: Potency [1] | Potency [2] | Potency [3] | Potency [4] | outcome [6] | Potency [7] | outcome [8] | outcome [9] | Potency [10] | outcome [16] | outcome [11] | outcome [12] | outcome [14] | Potency [15]

CC(O)C1CCCCC1 (centres undefined)
inactive: Potency [1] | Potency [2] | Potency [3] | Potency [4] | outcome [5] | outcome [6] | Potency [7] | outcome [8] | outcome [9] | Potency [10] | outcome [11] | outcome [12] | Potency [15] | Potency [17] | Potency [18]

COC(=O)CSc1cc(N=c2sc(=O)n3n2CCCC3)c(F)cc1Cl
inactive: Potency [1] | Potency [2] | Potency [3] | Potency [4] | outcome [6] | Potency [7] | outcome [8] | outcome [9] | outcome [16] | outcome [11] | outcome [12] | Potency [13] | outcome [14] | Potency [15] | Potency [17] | Potency [18]

CCCCCCCCCCCCCCCCCBr
inactive: Potency [1] | Potency [2] | Potency [3] | Potency [4] | fluorescence, relative to Rose Bengal [5] -0.244% [at 18.6 µM] | fluorescence, % of fluorescein control [6] -0.0441% [at 18.6 µM] | fluorescence, % of triamterene [7] 0.159% [at 18.6 µM] | fluorescence, % of fluorescent control [8] 0.301% [at 18.6 µM] | fluorescence, % of fluorescein [9] 0.0114% [at 18.6 µM] | fluorescence, % of fluorescent control [10] -0.0559% [at 18.6 µM] | activity change [16] -0.0304% [at 18.6 µM] | fluorescence, % of fluorescent control [11] -0.288% [at 18.6 µM] | fluorescence, % of Rose Bengal [12] 0.0382% [at 18.6 µM] | fluorescence, % of fluorescent control [13] 0.0584% [at 18.6 µM] | fluorescence, % of fluorescein control [14] 0.134% [at 18.6 µM] | fluorescence, % of fluorescent control [15] 0.0228% [at 18.6 µM] | Potency [17] | Potency [18]

CC(=O)c1c(C)c([N+](=O)[O-])c(C(C)(C)C)c([N+](=O)[O-])c1C
active: Potency [19] 54.5 µM
inactive: Potency [1] | Potency [2] | Potency [3] | outcome [5] | outcome [6] | Potency [7] | outcome [8] | outcome [9] | Potency [10] | outcome [16] | outcome [11] | outcome [12] | outcome [14] | Potency [15] | Potency [17] | Potency [18]

Cc1ccc(O)c([C@H](CCN(C(C)C)C(C)C)c2ccccc2)c1
inactive: Potency [1] | Potency [2] | Potency [4] | outcome [5] | outcome [6] | Potency [7] | outcome [8] | outcome [9] | Potency [10] | outcome [11] | outcome [12] | Potency [13] | outcome [14] | Potency [15]

CCOc1ccc2[nH]cc(C(=O)NCc3ccccc3)c(=O)c2n1
inactive: Potency [1] | Potency [2] | Potency [3] | Potency [4] | outcome [5] | outcome [6] | Potency [7] | outcome [8] | outcome [9] | Potency [10] | outcome [16] | outcome [11] | outcome [12] | outcome [14] | Potency [15]

CN1CCN(C2=Nc3cc(Cl)ccc3Nc3ccccc32)CC1
inactive: Potency [1] | Potency [2] | Potency [4] | outcome [5] | outcome [6] | Potency [7] | outcome [8] | outcome [9] | outcome [16] | outcome [11] | outcome [12] | Potency [13] | outcome [14] | Potency [15] | Potency [17]

c1ccc(-c2nc[nH]c2-c2ccccc2)cc1
inactive: Potency [1] | Potency [2] | Potency [3] | Potency [4] | outcome [6] | Potency [7] | outcome [8] | outcome [9] | outcome [16] | outcome [11] | outcome [12] | Potency [13] | outcome [14] | Potency [15]

CCCCCCCC/C=C\CCCCCCCC(N)=O
active: Potency [19] 48.5 µM
inactive: Potency [1] | Potency [2] | Potency [4] | outcome [6] | Potency [7] | outcome [8] | outcome [9] | Potency [10] | outcome [11] | outcome [12] | Potency [13] | outcome [14] | Potency [15] | Potency [17] | Potency [18]
